Drawing on PubChem BioAssay (NCATS), this text covers Potency, activation and activity change, negative = inhibition for 24 compounds.

Records with an inconclusive call do not appear. A number with no mark means an inactive call. The source made the active and inactive calls. Calls follow the shape of the dose curve; as a rule, active = well fitted curve in the direction sought with a large enough effect; inconclusive = small, poorly fitted or top-dose-only effect, or another doubt; inactive = no such curve, though single readings can be large; an effect the other way counts as inactive or inconclusive.

Experiment [1] addresses Cellular tumor antigen p53 (Homo sapiens) (UniProt P04637). The experiment can be described thus: Primary qHTS for small molecule compounds that upregulate eGFP-tagged delta133p53alpha (in N-terminal) cells. (AID 2060322). Also: nearly all actives have a fitted effect of over 75% in size. Also: potency is read from the fitted curve at half-maximal effect.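 As to activation: series mostly up to about 56 µM; 0% = DMSO vehicle and 100% = reference activator.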 The settings on record: NCI-H358 eGFP-delta133p53alpha fluorescence, 24 h; activation: active compounds read high. In a few lines: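 NCI-H358 cells pre-induced 24 h with 10 ng/ml doxycycline to express N-terminal eGFP-delta133p53alpha, then dosed 24 h at 37C without doxycycline; fixed, Hoechst-stained, GFP intensity by laser scanning cytometry, normalized to DMSO (0%) and 57.5 uM 5-azacytidine (100%).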

In experiment [2] the target is Aldehyde dehydrogenase, mitochondrial (Homo sapiens) (UniProt P05091). The experiment is described as follows: qHTS for Inhibitors of the Aldehyde Dehydrogenase Family (ALDH2) Primary screen (AID 2061308).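 Also: plate controls were vehicle for no effect and reference inhibitor for full effect; nearly all actives have a fitted effect of over 55% in size.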
The target of experiment [3] is Retinaldehyde dehydrogenase 3 (Homo sapiens) (UniProt P47895). The experiment can be described thus: qHTS for Inhibitors of the Aldehyde Dehydrogenase Family (ALDH1A3) Primary screen (AID 2061315).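 Also: plate controls were DMSO vehicle for no effect and reference inhibitor for full effect.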

Cellular tumor antigen p53 (Homo sapiens), sequence (P04637 whole entry, looked up): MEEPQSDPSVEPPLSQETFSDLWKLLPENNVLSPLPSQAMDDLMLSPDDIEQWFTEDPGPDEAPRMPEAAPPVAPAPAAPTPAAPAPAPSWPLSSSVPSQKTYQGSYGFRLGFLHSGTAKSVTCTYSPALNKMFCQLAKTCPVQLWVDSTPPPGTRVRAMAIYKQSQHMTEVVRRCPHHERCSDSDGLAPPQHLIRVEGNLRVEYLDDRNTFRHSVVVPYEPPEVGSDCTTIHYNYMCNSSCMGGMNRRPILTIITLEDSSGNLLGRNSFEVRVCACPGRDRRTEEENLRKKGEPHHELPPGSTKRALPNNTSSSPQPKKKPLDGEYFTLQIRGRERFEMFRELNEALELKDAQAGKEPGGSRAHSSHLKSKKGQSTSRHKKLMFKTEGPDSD

On to `C=C1C(=O)O[C@@H]2C3=C(C)CCC[C@]3(C)CC[C@@]12O`, for which the Potency in experiment [1] was 16.9 µM (active). For the same compound, the Potency result in experiment [2] and in experiment [3] was “inactive” each time.
As for `CC1=C2C3OC(=O)C(C)C3(O)CCC2(C)CCC1=O` (configuration not stated), the activation in experiment [1] is -20.5%. In addition, the Potency result in experiment [2] and in experiment [3] was “inactive” throughout.
As for `C=C1C(=O)O[C@H](CCC)[C@H]1C(=O)O`, the activation in experiment [1] was -1.67%. Further, the Potency entry in experiment [2] and in experiment [3] was “inactive” throughout.
Consider `CC1(C)CC[C@]2(C(=O)O[C@@H]3O[C@H](CO)[C@@H](O)[C@H](O)[C@H]3O)CC[C@]3(C)C(=CCC4[C@@]5(C)CC[C@H](O[C@@H]6O[C@H](C(=O)O)[C@H](O)[C@H](O)[C@H]6O)C(C)(C)C5CC[C@]43C)[C@@H]2C1` (some centres not stated), for which, in experiment [1], the activation was -2.68%. For the same compound, the Potency entry in experiment [2] and in experiment [3] was “inactive” throughout.
As for `COc1cc(O)c2c(c1Cl)CC(C)OC2=O` (configuration not stated), the activation in experiment [1] is 7.14%. For the same compound, the Potency result in experiment [2] and in experiment [3] was “inactive” in each case.
Take `Cc1cccc(N(C)C(=S)Oc2ccc3c(c2)CCC3)c1`: the activation in experiment [1] was -3%. Also, the Potency result in experiment [2] and in experiment [3] was “inactive” throughout.
As for `CC1C(OC(=O)c2ccccc2)C(O)C2C(C(=O)O)=COC(OC3OC(CO)C(O)C(O)C3O)C12` (configuration not stated), in experiment [1], the activation is -16%. Further, the Potency result in experiment [2] and in experiment [3] was “inactive” throughout.
As to `C=C1C(=O)OC2/C=C(\C)CC/C=C(\C)CC(OC(C)=O)C12` (configuration not stated), the Potency in experiment [1] was 26.9 µM (active). Further, the Potency result in experiment [2] and in experiment [3] was “inactive” throughout.
Regarding `C=C[C@H]1[C@H](O[C@@H]2O[C@H](CO)[C@@H](O)[C@H](O)[C@H]2O)OC=C(C(=O)OC)[C@H]1CC=O`, the activation in experiment [1] is -32.8%. Besides, the Potency result in experiment [2] and in experiment [3] was “inactive” in each case.
On to `Cc1c(C(=O)NCCCO)cnn1-c1nc(-c2cccc(C(F)(F)F)c2)cs1`, for which the Potency in experiment [1] is 9.53 µM (active). Further, the Potency result in experiment [2] and in experiment [3] was “inactive” in each case.
Turning to `COc1c(C)c(OCC(O)C(C)(C)O)cc2c1COC2=O` (configuration not stated), the activation in experiment [1] was 5.34%. The Potency result in experiment [2] and in experiment [3] was “inactive” in each case.
Regarding `CC1OC(OC2C(C)OC(OC3C(O)C(CO)OC(O[C@H]4CC[C@@]5(C)C(CC[C@]6(C)C5CC=C5C7[C@@H](C)[C@H](C)CC[C@]7(C(=O)O)CC[C@]56C(=O)O)C4(C)C)C3O)C(O)C2O)C(O)C(O)C1O` (some centres not stated), in experiment [1], the activation is 3.82%. Further, the Potency result in experiment [2] and in experiment [3] was “inactive” each time.
Turning to `CCC1=C(C)C(=O)C(C)CC12C(=O)CCC2C(=O)O` (configuration not stated), the activation in experiment [1] was -11.5%. The Potency result in experiment [2] and in experiment [3] was “inactive” in each case.
For `C/C=C(\C)C(=O)O[C@H]1[C@@H](O[C@]2(COC(=O)CC(C)C)O[C@H](COC(=O)C(C)CC)[C@@H](OC(C)=O)[C@@H]2O)O[C@H](COC(C)=O)[C@@H](O)[C@@H]1O` (some centres not stated), in experiment [1], the activation was 9.16%. Moreover, the Potency result in experiment [2] and in experiment [3] was “inactive” each time.
With `CC(=O)c1ccc(O[C@@H]2OC[C@@H](O)[C@H](O)[C@H]2O[C@]2(CO)O[C@H](CO)[C@@H](O)[C@@H]2O)c(O)c1`, the activation in experiment [1] is -9.92%. Besides, the Potency entry in experiment [2] and in experiment [3] was “inactive” throughout.
Take `CC[C@H](C)[C@H](NC(=O)[C@H](Cc1ccc(O)cc1)NC(=O)[C@@H](N)C(C)C)C(=O)N[C@@H](Cc1cnc[nH]1)C(=O)N1CCC[C@H]1C(=O)N[C@@H](Cc1ccccc1)C(=O)O`: the activation in experiment [1] was 0.333%. Further, the values for the activity change, negative = inhibition in experiment [2] and in experiment [3] were 0.0903% [at 5.59 µM] and 1.7% [at 5.59 µM], respectively.
`CC1OC(OC2C(O)C(OC3CCC4(C)C(CCC5(C)C4CC=C4C6CC(C)(COC7OC(CO)C(O)C(O)C7O)CC(O)C6(C)CCC45C)C3(C)C)OC(C(=O)O)C2O)C(O)C(O)C1OC1OCC(O)C(O)C1O` (configuration not stated): the activation in experiment [1] is -4.46%. The Potency result in experiment [2] and in experiment [3] was “inactive” each time.
Regarding `CC1CCC(=O)CC(SCC(O)C(=O)O)CCC(=O)O1` (configuration not stated), the activation in experiment [1] was -26%. Moreover, the Potency result in experiment [2] and in experiment [3] was “inactive” throughout.
Regarding `C=C1CC2C3(C)C=CC(=O)OC(C)(C)C3CC(OC(C)=O)C2(C)C2C(=O)OC(C)C(=O)C12C` (configuration not stated), in experiment [1], the activation was 15.3%. Also, the Potency result in experiment [2] and in experiment [3] was “inactive” each time.
`CC(C)C(O)(CO)CCO[C@@H]1O[C@H](CO[C@H]2OC[C@](O)(CO)[C@H]2O)[C@@H](O)[C@H](O)[C@H]1O` (some centres not stated): in experiment [1], the activation is -13%. Moreover, the Potency result in experiment [2] and in experiment [3] was “inactive” in each case.
Consider `CC1=C2CC(O)(C(C)(C)O)C(O[C@@H]3O[C@H](CO)[C@@H](O)[C@H](O)[C@H]3O)CC(C)C2CC1=O` (some centres not stated), for which the activation in experiment [1] is -3.05%. Further, the Potency result in experiment [2] and in experiment [3] was “inactive” throughout.
As for `Cc1ncc(CCCN(C)C)cc1Nc1ncc2c(n1)-c1ccc(C(F)(F)F)cc1NC(=S)C2`, the activation in experiment [1] was 22.3%. Further, the Potency entry in experiment [2] and in experiment [3] was “inactive” each time.
In the case of `CCC(C)/C=C(C)/C=C/C1=CC2=C(Cl)C(=O)C(C)(OC(C)=O)C(=O)C2=CN1CCCCC(N)C(=O)O` (configuration not stated), the activation in experiment [1] was -16.8%. Besides, the Potency result in experiment [2] and in experiment [3] was “inactive” throughout.
Regarding `COc1cc(C)c(C(=O)OC2C(C)OC(OC3CCC(C)C4C3C=C(C)C3/C(C)=C\CC/C(C)=C/C5(C)C=C(C(=O)O)C(C)CC56OC(=O)/C(=C(\O)C34C)C6=O)C(O)C2O)c(OC)c1` (configuration not stated), the activation in experiment [1] was 10.7%. Further, the Potency result in experiment [2] and in experiment [3] was “inactive” throughout.
